Results filed as inconclusive are left out. Where a call stands in place of a potency, no number is given. Activity calls are given as the source filed them. Unless noted, calls come from the whole dose curve.
Experiments:
[1] = Nuclear factor erythroid 2-related factor 2/antioxidant responsive element (Nrf2/ARE) small molecule agonists: qHTS cell viability counter screen in human keratinocytes (AID 1919968; active = well fitted curve in the direction sought with a large enough effect in the repeat runs; an effect the other way counts as inactive or inconclusive; note: nearly all actives have a fitted effect of over 55% in size; note: potency is the fitted concentration of half-maximal effect)
Outline: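 After a 5 h attachment period, ARE-reporter keratinocytes were dosed with compounds in DMSO and then cultured 23 h at 37 C. Cell viability came from CellTiter-Fluor signal read after a further 1 h.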

[2] = Nuclear factor erythroid 2-related factor 2/antioxidant responsive element (Nrf2/ARE) small molecule agonists: luciferase reporter gene qHTS assay in human keratinocytes (AID 1919969); note: nearly all actives have a fitted effect of over 35% in size
[3] = target: KiSS-1 receptor (Homo sapiens) (UniProt Q969F8); test: Human kisspeptin (KISS1R) small molecule agonists, calcium flux assay in KISS1R-HEK293 cells (AID 1920064; active = well fitted curve in the direction sought with a large enough effect in the repeat runs; an effect the other way counts as inactive or inconclusive)
Sequence of KiSS-1 receptor (Homo sapiens) (Q969F8 whole entry, looked up): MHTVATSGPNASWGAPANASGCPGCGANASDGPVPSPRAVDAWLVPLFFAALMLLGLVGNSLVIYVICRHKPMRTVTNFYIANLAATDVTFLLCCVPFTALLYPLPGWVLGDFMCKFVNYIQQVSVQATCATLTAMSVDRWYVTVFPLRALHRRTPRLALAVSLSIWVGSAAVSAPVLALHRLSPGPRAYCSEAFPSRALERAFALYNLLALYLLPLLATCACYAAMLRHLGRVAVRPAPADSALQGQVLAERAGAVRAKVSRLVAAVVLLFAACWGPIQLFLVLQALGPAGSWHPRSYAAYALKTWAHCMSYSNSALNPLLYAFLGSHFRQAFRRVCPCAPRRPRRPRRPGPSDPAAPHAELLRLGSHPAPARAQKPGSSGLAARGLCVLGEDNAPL
Outline: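 Kinetic calcium assay, 1 s sampling over 3 min at Ex/Em 480/540, in HEK293 cells engineered with human KISS1R; compounds delivered in DMSO after 1 h dye loading.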

[4] = G protein-coupled receptor (GPCR) small molecule agonists, calcium flux assay: HEK293 wild type cell line counter screen (AID 1920065)
Outline: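 Calcium-sensitive dye, loaded 1 h at 37 C into cells cultured 18 h, reports compound-evoked calcium release as fluorescence (Ex/Em 480/540), measured over 3 min. Agonist mode; 15-point titrations, triplicate.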

[5] = p53 small molecule agonists, cell-based qHTS assay with human liver microsomes: qHTS cell viability counter screen (AID 1963579); note: nearly all actives have a fitted effect of over 45% in size; note: potency is the fitted concentration of half-maximal effect
Outline: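 In this multiplexed counter screen, the reporter plates were subsequently treated with CellTiter-Glo so that cell viability, reflected by luminescence, could be recorded for p53RE-bla cells dosed 16 h with compounds under microsomal activation (HLM and NADPH).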

[6] = p53 small molecule agonists, cell-based qHTS assay with rat liver microsomes: qHTS cell viability counter screen (AID 1963580); note: nearly all actives have a fitted effect of over 45% in size
Outline: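 p53RE-bla HCT-116 cells were exposed 16 h at 37 C to compounds with rat liver microsomes (0.5 mg/mL) and NADPH (0.5 mg/mL). Viability was measured in the same wells as ATP content by CellTiter-Glo luminescence.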

[7] = p53 small molecule agonists, cell-based qHTS assay: qHTS cell viability counter screen (AID 1963581); note: nearly all actives have a fitted effect of over 45% in size
Outline: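 Following 5 h attachment, HCT-116 p53RE-bla cells took up compound for 16 h at 37 C; the reporter was read with B/G FRET substrate (2 h RT), and viability then via CellTiter-Glo ATP luminescence.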

[8] = target: 5-hydroxytryptamine receptor 2A (Homo sapiens) (UniProt P28223); test: 5-hydroxytryptamine receptor 2A (HTR2A) small molecule antagonists, cell-based qHTS assay (AID 1963586); note: nearly all actives have a fitted effect of over 45% in size
Sequence of 5-hydroxytryptamine receptor 2A (Homo sapiens) (P28223 whole entry, looked up): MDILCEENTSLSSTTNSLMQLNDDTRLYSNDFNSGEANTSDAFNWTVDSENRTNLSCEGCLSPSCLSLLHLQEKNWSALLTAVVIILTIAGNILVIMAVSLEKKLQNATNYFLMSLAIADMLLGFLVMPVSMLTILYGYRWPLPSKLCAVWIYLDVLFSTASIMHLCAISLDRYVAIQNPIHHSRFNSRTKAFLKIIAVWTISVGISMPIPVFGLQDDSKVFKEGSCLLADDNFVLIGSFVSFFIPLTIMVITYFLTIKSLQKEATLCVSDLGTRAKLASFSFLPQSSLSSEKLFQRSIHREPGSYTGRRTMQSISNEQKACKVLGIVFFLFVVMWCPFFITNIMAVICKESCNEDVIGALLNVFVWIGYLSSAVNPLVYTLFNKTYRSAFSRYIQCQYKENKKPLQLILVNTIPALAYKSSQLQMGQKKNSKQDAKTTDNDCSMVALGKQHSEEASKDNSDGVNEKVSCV
Outline: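 Antagonist-mode intracellular calcium assay: DOI (4 nM) added after 5 min compound pre-incubation at room temperature to dye-loaded HTR2A-CHO cells. Fluorescence followed for 3 min, sampled every second.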

[9] = target: 5-hydroxytryptamine receptor 2A (Homo sapiens) (UniProt P28223); test: 5-hydroxytryptamine receptor 2A (HTR2A) small molecule agonists, cell-based qHTS assay (AID 1963587); note: nearly all actives have a fitted effect of over 30% in size; note: potency is the fitted concentration of half-maximal effect
Outline: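 CHO cells stably expressing human HTR2A, plated 18 h, loaded with calcium dye 1 h at 37 C. Agonist mode: compounds added and intracellular calcium fluorescence recorded kinetically for 2 min at 1 sec intervals.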

[10] = target: Muscarinic acetylcholine receptor M1 (Homo sapiens) (UniProt P11229); test: Cholinergic receptor muscarinic 1 (CHRM1) small molecule agonists, cell-based qHTS assay (AID 1963589); note: nearly all actives have a fitted effect of over 35% in size
Sequence of Muscarinic acetylcholine receptor M1 (Homo sapiens) (P11229 whole entry, looked up): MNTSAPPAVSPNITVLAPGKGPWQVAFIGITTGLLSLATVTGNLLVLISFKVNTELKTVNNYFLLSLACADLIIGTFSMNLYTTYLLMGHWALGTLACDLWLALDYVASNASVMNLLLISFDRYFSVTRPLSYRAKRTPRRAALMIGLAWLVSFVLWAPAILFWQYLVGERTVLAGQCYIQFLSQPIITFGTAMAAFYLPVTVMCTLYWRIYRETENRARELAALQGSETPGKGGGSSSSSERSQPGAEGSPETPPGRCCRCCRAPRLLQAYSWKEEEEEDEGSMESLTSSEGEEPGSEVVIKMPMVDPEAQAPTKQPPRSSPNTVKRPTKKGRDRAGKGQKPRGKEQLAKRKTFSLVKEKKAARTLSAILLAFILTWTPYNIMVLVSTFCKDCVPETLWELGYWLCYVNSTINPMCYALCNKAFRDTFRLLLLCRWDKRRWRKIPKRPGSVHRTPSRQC
Outline: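 Measures agonist-induced intracellular calcium rise. Stable human CHRM1 CHO line, 1 h dye load at 37 C, compounds from DMSO, kinetic fluorescence read.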

[11] = cAMP Responsive Elements (CRE) small molecule agonists, cell-based qHTS assay (AID 1963590)
Outline: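 A CRE-responsive beta-lactamase reporter in HEK 293T cells was used. Treatment ran 3 h at 37 C; detection used LiveBLAzer B/G FRET substrate for 2 h at room temperature.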

[12] = cAMP Responsive Elements (CRE) small molecule antagonists, cell-based qHTS assay (AID 1963591; active = well fitted inhibition curve with a large enough effect in the signal ratio in the repeat runs, not every such curve was filed as active; the % refers to the signal ratio)
Outline: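 HEK293T cells carrying a CRE-driven beta-lactamase reporter receive compound and NKH477 (0.25 uM final) for 3 h. Fluorescence from LiveBLAzer B/G FRET substrate is read after 2 h at room temperature.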

[13] = target: Beta-2 adrenergic receptor (Homo sapiens) (UniProt P07550); test: Adrenergic beta2 receptor (ADRB2) small molecule antagonists, cell-based qHTS assay (AID 1963592); note: series mostly up to about 92 µM; nearly all actives have a fitted effect of over 50% in size
Sequence of Beta-2 adrenergic receptor (Homo sapiens) (P07550 whole entry, looked up): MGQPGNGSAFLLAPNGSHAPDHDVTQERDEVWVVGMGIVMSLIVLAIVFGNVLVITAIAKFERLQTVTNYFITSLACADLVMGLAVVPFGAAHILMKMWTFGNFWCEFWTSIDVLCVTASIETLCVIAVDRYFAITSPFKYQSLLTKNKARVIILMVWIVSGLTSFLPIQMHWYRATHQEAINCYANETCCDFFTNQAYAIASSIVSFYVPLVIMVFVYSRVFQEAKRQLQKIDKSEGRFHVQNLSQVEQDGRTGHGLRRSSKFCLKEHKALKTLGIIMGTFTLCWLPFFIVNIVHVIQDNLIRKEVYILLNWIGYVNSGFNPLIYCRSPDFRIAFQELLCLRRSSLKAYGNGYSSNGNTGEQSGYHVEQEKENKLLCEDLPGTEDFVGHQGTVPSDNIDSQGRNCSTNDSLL
Outline: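 Cells (CHO, stable ADRB2 overexpression) incubated 18-20hr at 37C; compounds added from DMSO; agonist mix (1nM isoproterenol, 100uM IBMX, 25uM Ro-20-1724) added; 0.5hr RT; d2-cAMP and anti-cAMP-cryptate added; 1hr RT; 665/615 nm read.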

[14] = target: Beta-2 adrenergic receptor (Homo sapiens) (UniProt P07550); test: Adrenergic beta2 receptor (ADRB2) small molecule agonists, cell-based qHTS assay (AID 1963593);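 note: CHO cells stably overexpressing human ADRB2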
Outline: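 CHO cells stably over-expressing ADRB2 were plated overnight at 37C, then dosed with compounds plus a stimulation mix containing 100uM IBMX and 25uM Ro-20-1724 for 0.5hr at room temperature. cAMP was measured by HTRF competition, 1hr.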

[15] = target: D(2) dopamine receptor (Homo sapiens) (UniProt P14416); test: Dopamine D2 receptor (DRD2) small molecule agonists, cell-based qHTS assay (AID 1963594); note: nearly all actives have a fitted effect of over 35% in size
Sequence of D(2) dopamine receptor (Homo sapiens) (P14416 whole entry, looked up): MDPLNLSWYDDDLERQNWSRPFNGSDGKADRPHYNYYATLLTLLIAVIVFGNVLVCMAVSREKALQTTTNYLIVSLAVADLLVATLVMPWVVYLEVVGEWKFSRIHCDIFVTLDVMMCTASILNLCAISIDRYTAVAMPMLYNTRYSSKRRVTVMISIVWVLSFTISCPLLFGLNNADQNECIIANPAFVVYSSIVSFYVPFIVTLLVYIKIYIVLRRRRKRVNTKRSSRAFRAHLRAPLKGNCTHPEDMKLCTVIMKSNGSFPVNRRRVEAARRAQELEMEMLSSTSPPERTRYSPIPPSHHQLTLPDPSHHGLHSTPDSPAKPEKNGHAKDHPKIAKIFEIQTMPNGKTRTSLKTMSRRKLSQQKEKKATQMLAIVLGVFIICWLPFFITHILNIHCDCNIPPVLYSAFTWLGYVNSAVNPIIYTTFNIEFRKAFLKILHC
Outline: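 HEK293 cells stably expressing human DRD2, pre-treated with PDE inhibitor Ro20-1724 (0.1 mM final) and compound 10 min at room temperature, then stimulated with NKH477 (200nM […]) for 30 min. cAMP read by HTRF (665/620 nm).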

[16] = target: D(2) dopamine receptor (Homo sapiens) (UniProt P14416); test: Dopamine D2 receptor (DRD2) small molecule antagonists, cell-based qHTS assay (AID 1963595; active = well fitted inhibition curve with a large enough effect in the signal ratio in the repeat runs, with a control signal flat; the % refers to the signal ratio)
Outline: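 HTRF cAMP read-out at 665 and 620 nm emission (340 nm excitation). Antagonist mode: compounds were tested against 12 nM quinpirole in DRD2-HEK293 cells, with 200 nM NKH477 raising cAMP and 0.1 mM Ro20-1724 blocking its breakdown.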

[17] = target: Muscarinic acetylcholine receptor M1 (Homo sapiens) (UniProt P11229); test: Cholinergic receptor muscarinic 1 (CHRM1) small molecule antagonists, cell-based qHTS assay (AID 1963588); note: nearly all actives have a fitted effect of over 40% in size; note: potency is the fitted concentration of half-maximal effect
Outline: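 CHRM1-CHO calcium-flux assay, antagonist mode. Cells were seeded 18 h, dye-loaded 1 h at 37 C and given compound for 5 min at RT, then acetylcholine was added at 50nM. FDSS fluorescence was read 3 min; 15 concentrations, three runs.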

[18] = p53 small molecule agonists, cell-based qHTS assay (AID 1963582; active = well fitted activation curve with a large enough effect in the signal ratio in the repeat runs, not every such curve was filed as active; the % refers to the signal ratio)
Outline: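 In this cell-based concentration-response screen, a p53 response element drives beta-lactamase; cells received DMSO-borne compounds after 5 h culture and were incubated a further 16 h before FRET substrate development.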

SMILES | Potency [1] | Potency [2] | Potency [3] | Potency [4] | Potency [5] | Potency [6] | Potency [7] | Potency [8] | Potency [9] | Potency [10] | Potency [11] | Potency [12] | Potency [13] | Potency [14] | Potency [15] | Potency [16] | Potency [17] | Potency [18]
C=C(C)C(=O)OCCOP(=O)(O)OCCOC(=O)C(=C)C | inactive | inactive | inactive | inactive | inactive | inactive | inactive | inactive | inactive | inactive | inactive | inactive | inactive | inactive | inactive | inactive | – | –
CCN[C@H]1C[C@H](C)S(=O)(=O)c2sc(S(N)(=O)=O)cc21 | inactive | inactive | inactive | inactive | inactive | – | inactive | inactive | – | inactive | inactive | inactive | inactive | inactive | inactive | inactive | inactive | –
COC(=O)C1=C(C)NC(C)=C(C(=O)OCC(C)=O)C1c1ccccc1[N+](=O)[O-] (stereo not drawn) | inactive | inactive | inactive | inactive | – | inactive | inactive | inactive | inactive | – | inactive | inactive | – | – | inactive | inactive | inactive | inactive
CN(C)CCOCCO | inactive | inactive | inactive | inactive | inactive | – | – | inactive | – | inactive | inactive | – | inactive | – | – | inactive | inactive | –
Cc1ccc2c(c1)CCCN2 | inactive | inactive | inactive | inactive | inactive | inactive | inactive | inactive | inactive | inactive | – | – | inactive | inactive | inactive | inactive | – | –
O=C1CCC(=O)N1Cl | inactive | inactive | inactive | inactive | inactive | inactive | inactive | inactive | inactive | inactive | inactive | – | inactive | inactive | inactive | inactive | inactive | –
CC/C(=C(/c1ccc(O)cc1)c1ccc(OCCN(C)C)cc1)c1ccccc1 | 18 µM (active) | inactive | inactive | inactive | 26.9 µM (active) | – | – | – | 28.8 µM (active) | – | – | – | – | – | inactive | – | 13.9 µM (active) | –
CCC(C)(C)OC | inactive | inactive | inactive | inactive | inactive | – | inactive | inactive | inactive | inactive | inactive | – | – | inactive | inactive | inactive | inactive | –
CC(=O)OCC1=C(C(=O)O)N2C(=O)[C@@H](NC(=O)CSc3ccncc3)[C@H]2SC1 | inactive | inactive | inactive | inactive | inactive | inactive | inactive | inactive | – | inactive | inactive | inactive | inactive | inactive | inactive | – | inactive | –

From PubChem BioAssay (Tox21)
